# PubChem BioAssay (NCATS)
# Values without a mark were called inactive. Results filed as inconclusive are left out. The source made the active and inactive calls. Unless noted, calls follow the shape of the dose curve; as a rule, active = well fitted curve in either direction with a large enough effect (not every such curve was filed as active); inconclusive = small, poorly fitted or top-dose-only effect, or another doubt; inactive = flat fitted curve, though single readings scatter.
# What was measured:
# [1] = target: Lysosomal acid glucosylceramidase (Homo sapiens) (UniProt P04062); assay: Glucocerebrosidase-p2 (AID 348; in the data active = potency below about 10 µM; also: potency is read from the fitted curve at half-maximal effect); details: purified GBA, blue fluorogenic substrate, 40 min
# How it was run: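 Compounds titrated from 0.6 nM upwards against 0.2 nM enzyme in pH 5.9 citric acid/KH2PO4, taurocholate, tween-20; blue fluorogenic substrate 80 uM, 40 min room temperature, stopped and read Ex 365/Em 440 for AC50.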
# [2] = AP1 Signaling Pathway (AID 357); details: ME-180 AP-1-bla reporter, EGF-induced, beta-lactamase ratio, 5 h; at 7.69 µM (top of the series) unless noted;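 also: ME-180 reporter cells stimulated with EGF at its EC50 level; % is scaled to controls: 0 for no effect and ±100 for the full control effect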
# How it was run: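 Cells are seeded overnight, exposed to compound titrations and an EC50 level of EGF for 5 hours at 37 °C, then loaded with CCF4 dye for 2.5 hours. Beta-lactamase activity under the AP-1 element is read as a blue/green ratio.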
# [3] = target: Cytochrome P450 1A2 (Homo sapiens) (UniProt P05177); assay: p450-cyp1a2 (AID 410; calls by dose curve; also: potency is read from the fitted curve at half-maximal effect;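 as to activity change, negative = inhibition: -100% = full effect of reference inhibitor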); details: recombinant CYP1A2, luciferin-ME demethylation, luminescence; series mostly up to 11.4 µM
# How it was run: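 Human CYP1A2 (20nM) demethylated Luciferin-ME at its Km (100uM) in 100mM KPO4. After 10 min compound preincubation, NADPH regeneration ran the reaction 60 min at room temperature. Luciferin was read by luminescence, normalized to 57 uM furafylline.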
# [4] = NFAT Signaling Pathway (AID 444); details: Jurkat NFAT-bla M1, carbachol, beta-lactamase ratio, 5 h; at 7.69 µM (top of the series) unless noted;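 also: carbachol stimulus at about its EC50 of 1 µM final; % is scaled to controls: 0 for no effect and ±100 for the full control effect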
# How it was run: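 Jurkat cells carrying an NFAT-driven β-lactamase reporter and co-transfected muscarinic M1 receptor were treated with compound plus carbachol (1 uM final, an EC50 level) for 5 h at 37 °C. CCF4 loading followed for 1 h at RT; 460/530 nm ratio gave %activity.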
# [5] = Stat Signaling Pathway (AID 446); details: ME-180 SIE beta-lactamase reporter, IL-6 stimulated, 5 h; at 7.69 µM (top of the series) unless noted;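 also: ME-180 cervical cancer cells given 40 pM IL-6 alongside compound; SIE-controlled beta-lactamase reporter measured as 460/530 nm FRET emission ratio; % is scaled to controls: 0 for no effect and ±100 for the full control effect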
# How it was run: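 ME-180 SIE-bla cells; overnight plating; cpd + IL-6 40 pM, 5 h, 37 C; LiveBLAzer 2.5 h RT; 460/530 nm emission ratio. Normalized to 300 pM IL-6 and 125 nM JAK inhibitor controls.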
# [6] = target: Glucocorticoid receptor (Homo sapiens) (UniProt P04150); assay: GR-GFP Redistribution (AID 450;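 active = compounds whose dose series gives a full or clear partial fitted curve of increased nuclear translocation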; also: potency is read from the fitted curve at half-maximal effect); details: U2OS GR-GFP nuclear translocation, laser cytometry, 2 h
# [7] = target: Glucocorticoid receptor (Homo sapiens) (UniProt P04150); assay: GR-EFC Redistribution (AID 451; calls by dose curve; also: potency is read from the fitted curve at half-maximal effect); details: CHO-K1 GR-EFC translocation, beta-gal luminescence, 2 h
# How it was run: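 CHO-K1 cells stably expressing nuclear-localized β-gal enzyme acceptor and GR fused C-terminally to the enzyme donor fragment; ligand-driven nuclear translocation restores β-gal by complementation. Compounds titrated up to 46 uM final, 2 h at 37 °C; luminescence read.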
# [8] = target: Mitogen-activated protein kinase 10 (Mus musculus) (UniProt Q61831); assay: JNK3 AlphaScreen Assay (AID 530); details: JNK3 lysate, c-Jun phosphorylation; series mostly up to 57.1 µM;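 also: kinase came from lysate of stimulated human HepG2 cells; signal reports phosphorylation of biotinylated GST-cJun 1-79 at Ser73 with 10 µM ATP; % is scaled to controls: 0 for no effect and ±100 for the full control effect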
# How it was run: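 JNK3 came from HepG2 lysates pre-activated with IL-1beta and TNF-alpha and phosphorylated biotinylated GST-cJun (1-79) at 10 uM ATP, pH 7.6, room temperature. Compounds were titrated. AlphaScreen signal used anti-phospho-cJun (Ser73) antibody.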
# [9] = system: HIV-1 nucleocapsid protein NCp7 (binding to TG oligonucleotide); assay: HIV Nucleocapsid (AID 346; call rule not given here;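 also: potency is read from the fitted curve at half-maximal effect; potency is for inhibitors that block NC binding and lower polarization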); details: HIV-1 NC / fluorescein-TGTGTGTG probe, fluorescence polarization
# How it was run: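 NCp7 100 nM + fluorescein TG4xF 10 nM; Hepes pH 7.5/250mM NaCl/1uM ZnCl2/0.004% PEG 20000; 1 hr RT; FP, 45 s exposure; oligo-only wells as negative control.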
# [10] = target: 3',5'-cyclic-AMP phosphodiesterase 4B (Homo sapiens) (UniProt Q07343); assay: qHTS Assay for Inhibitors of PDE-IV (AID 607; active = well fitted activation curve with a large enough effect in the main read-out, with a control signal flat, not every such curve was filed as active; also: % of control where 0% means no effect); details: HEK293 ACTOne CNG channel cells, membrane potential fluorescence; series mostly up to 22.9 µM
# How it was run: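 ACTOne HEK293 cells carry a modified cAMP-gated CNG channel and express endogenous PDE4; plated 1000 cells/well, compounds up to 22.9 uM final. Membrane-potential dye fluorescence (ex 535/em 590) was read; parental cells received 10 uM forskolin + 100 uM RO 20-1724.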
# [11] = target: Cytochrome P450 3A4 (Homo sapiens) (UniProt P08684); assay: qHTS Assay for Inhibitors and Substrates of Cytochrome P450 3A4 (AID 884; active = well fitted curve in the direction sought with a large enough effect; an effect the other way counts as inactive or inconclusive; also: potency is read from the fitted curve at half-maximal effect; nearly all actives have a fitted effect of over 50% in size); details: recombinant CYP3A4, Luciferin-PPXE luminescence; series mostly up to 57.1 µM
# How it was run: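 20 nM human CYP3A4 with 25 uM Luciferin-PPXE (at KM) in 200 mM KPO4, preincubated 10 min with compound; NADPH regeneration started a 60 min RT reaction. Luciferin detected by luminescence, normalized to 57 uM ketoconazole as full inhibition.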
# [12] = target: Cytochrome P450 3A4 (Homo sapiens) (UniProt P08684); assay: qHTS Assay for Activators of Cytochrome P450 3A4 (AID 885; active = well fitted curve in the direction sought with a large enough effect; an effect the other way counts as inactive or inconclusive; also: nearly all actives have a fitted effect of over 65% in size); details: recombinant CYP3A4, Luciferin-PPXE luminescence, 60 min; series mostly up to 57.1 µM
# How it was run: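 20nM CYP3A4 + 25uM Luciferin-PPXE (=KM), 200mM KPO4; cpd 10 min RT; NADPH regen, 60 min RT; stop w/ detection buffer, 20 min; luminescence. Normalized to 57 uM ketoconazole.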
# Chain of 3',5'-cyclic-AMP phosphodiesterase 4B (Homo sapiens) (Q07343 whole entry, looked up): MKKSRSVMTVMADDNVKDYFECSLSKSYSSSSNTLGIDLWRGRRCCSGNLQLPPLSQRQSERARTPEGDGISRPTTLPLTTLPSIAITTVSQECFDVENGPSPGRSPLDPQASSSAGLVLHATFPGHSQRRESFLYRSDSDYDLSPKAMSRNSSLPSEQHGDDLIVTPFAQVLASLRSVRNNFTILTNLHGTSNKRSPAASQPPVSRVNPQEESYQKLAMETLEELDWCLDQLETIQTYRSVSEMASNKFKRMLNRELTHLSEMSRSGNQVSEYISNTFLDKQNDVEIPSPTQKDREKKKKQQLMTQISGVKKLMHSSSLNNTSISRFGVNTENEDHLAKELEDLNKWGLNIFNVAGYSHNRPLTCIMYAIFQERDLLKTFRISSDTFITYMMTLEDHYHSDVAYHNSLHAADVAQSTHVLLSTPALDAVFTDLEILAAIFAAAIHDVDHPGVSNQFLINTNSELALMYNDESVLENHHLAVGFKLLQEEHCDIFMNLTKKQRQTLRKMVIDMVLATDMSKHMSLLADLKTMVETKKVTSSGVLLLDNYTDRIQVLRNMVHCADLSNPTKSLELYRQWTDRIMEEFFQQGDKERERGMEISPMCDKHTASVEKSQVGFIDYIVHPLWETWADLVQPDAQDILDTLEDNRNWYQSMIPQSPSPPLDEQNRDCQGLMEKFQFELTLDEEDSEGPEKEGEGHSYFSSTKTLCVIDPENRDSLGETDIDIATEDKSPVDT
# Chain of Lysosomal acid glucosylceramidase (Homo sapiens) (P04062 whole entry, looked up): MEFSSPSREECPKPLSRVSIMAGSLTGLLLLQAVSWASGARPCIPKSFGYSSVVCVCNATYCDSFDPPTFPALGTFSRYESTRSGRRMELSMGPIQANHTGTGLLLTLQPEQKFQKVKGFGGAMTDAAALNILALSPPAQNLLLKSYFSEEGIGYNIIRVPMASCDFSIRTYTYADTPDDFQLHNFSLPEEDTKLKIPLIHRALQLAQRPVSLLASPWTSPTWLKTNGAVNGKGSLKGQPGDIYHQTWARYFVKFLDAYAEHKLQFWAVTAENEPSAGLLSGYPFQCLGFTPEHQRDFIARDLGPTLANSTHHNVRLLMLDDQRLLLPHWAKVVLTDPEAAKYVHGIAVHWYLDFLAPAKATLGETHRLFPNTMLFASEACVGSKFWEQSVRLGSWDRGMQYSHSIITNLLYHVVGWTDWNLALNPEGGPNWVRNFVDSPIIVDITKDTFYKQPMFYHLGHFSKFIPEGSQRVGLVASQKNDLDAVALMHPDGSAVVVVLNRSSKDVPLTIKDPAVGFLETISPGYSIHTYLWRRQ
# Chain of Cytochrome P450 1A2 (Homo sapiens) (P05177 whole entry, looked up): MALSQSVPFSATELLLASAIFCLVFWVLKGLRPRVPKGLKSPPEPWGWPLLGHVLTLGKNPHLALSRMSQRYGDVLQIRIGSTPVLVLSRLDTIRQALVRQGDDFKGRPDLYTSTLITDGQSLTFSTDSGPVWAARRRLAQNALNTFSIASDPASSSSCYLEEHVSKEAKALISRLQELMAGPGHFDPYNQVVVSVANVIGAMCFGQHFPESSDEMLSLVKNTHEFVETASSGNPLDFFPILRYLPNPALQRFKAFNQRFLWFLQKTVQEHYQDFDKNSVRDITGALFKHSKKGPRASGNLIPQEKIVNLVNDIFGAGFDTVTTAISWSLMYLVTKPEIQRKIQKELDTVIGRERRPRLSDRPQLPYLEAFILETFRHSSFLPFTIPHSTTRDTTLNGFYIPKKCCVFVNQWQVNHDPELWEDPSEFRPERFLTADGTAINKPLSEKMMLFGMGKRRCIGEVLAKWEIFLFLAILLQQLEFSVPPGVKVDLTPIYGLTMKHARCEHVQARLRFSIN
# Chain of Glucocorticoid receptor (Homo sapiens) (P04150 whole entry, looked up, the tested form may be a part): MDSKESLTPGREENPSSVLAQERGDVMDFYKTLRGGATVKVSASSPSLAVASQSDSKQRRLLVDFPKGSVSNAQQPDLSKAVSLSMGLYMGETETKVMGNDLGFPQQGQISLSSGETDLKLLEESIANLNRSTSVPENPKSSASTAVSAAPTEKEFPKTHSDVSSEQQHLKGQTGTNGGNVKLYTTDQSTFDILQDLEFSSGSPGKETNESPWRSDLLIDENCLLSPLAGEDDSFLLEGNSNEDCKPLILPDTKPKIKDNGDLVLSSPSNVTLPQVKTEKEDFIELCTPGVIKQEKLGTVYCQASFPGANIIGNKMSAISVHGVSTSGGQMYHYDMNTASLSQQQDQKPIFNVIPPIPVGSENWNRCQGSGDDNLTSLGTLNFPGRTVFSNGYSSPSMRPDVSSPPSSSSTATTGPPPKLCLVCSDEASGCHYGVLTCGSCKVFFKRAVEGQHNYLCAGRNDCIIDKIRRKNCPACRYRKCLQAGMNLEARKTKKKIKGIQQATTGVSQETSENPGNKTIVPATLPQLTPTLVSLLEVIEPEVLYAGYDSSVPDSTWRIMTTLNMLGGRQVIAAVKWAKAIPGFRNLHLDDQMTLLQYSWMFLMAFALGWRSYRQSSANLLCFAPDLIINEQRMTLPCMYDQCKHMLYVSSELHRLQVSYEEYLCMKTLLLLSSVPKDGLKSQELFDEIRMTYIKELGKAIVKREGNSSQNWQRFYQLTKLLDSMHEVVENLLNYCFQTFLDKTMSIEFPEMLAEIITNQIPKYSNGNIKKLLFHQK
# Chain of Cytochrome P450 3A4 (Homo sapiens) (P08684 whole entry, looked up): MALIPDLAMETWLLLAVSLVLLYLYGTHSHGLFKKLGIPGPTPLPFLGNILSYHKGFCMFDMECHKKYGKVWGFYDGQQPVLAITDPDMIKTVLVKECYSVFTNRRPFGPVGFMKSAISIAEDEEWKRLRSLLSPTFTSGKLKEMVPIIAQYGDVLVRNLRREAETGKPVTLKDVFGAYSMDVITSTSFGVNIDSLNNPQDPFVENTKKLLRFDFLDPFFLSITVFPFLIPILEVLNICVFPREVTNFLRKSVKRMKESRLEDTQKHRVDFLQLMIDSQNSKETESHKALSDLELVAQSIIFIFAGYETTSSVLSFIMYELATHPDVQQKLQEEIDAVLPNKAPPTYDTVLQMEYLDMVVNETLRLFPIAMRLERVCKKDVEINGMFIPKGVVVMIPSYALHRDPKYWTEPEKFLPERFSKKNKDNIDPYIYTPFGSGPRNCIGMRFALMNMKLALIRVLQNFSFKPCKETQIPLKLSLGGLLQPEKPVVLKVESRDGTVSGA
smiles,measurement,setting,value
O=C(O)C[C@H]1NCc2cc3ccccc3nc21,Potency,[1],> 11.4 µM
same,"activity change, negative = inhibition",[2],2.39%
same,"activity change, negative = inhibition",[3],-4.9% [at 2.29 µM]
same,"activity change, negative = inhibition",[4],13.5%
same,"activity, negative = inhibition",[5],5.32%
same,Potency,[6],> 46 µM
same,Potency,[7],> 9.22 µM
same,"activity change, negative = inhibition",[8],1.75% [at 11.4 µM]
Cn1cccc1C(=O)N1CCC[C@@]2(CCN(C(c3ccccc3)c3ccccc3)C2)C1,Potency,[9],> 20 µM
O=C(Oc1ccccc1)N1CCC[C@@]2(CCN(Cc3nccs3)C2)C1,Potency,[9],> 20 µM
same,Potency,[1],> 11.4 µM
same,"activity change, negative = inhibition",[2],-15.6%
same,"activity change, negative = inhibition",[4],-0.597%
same,"activity, negative = inhibition",[5],-14.8%
same,Potency,[7],> 46 µM
same,Potency,[8],inactive
same,outcome,[10],inactive
Cc1ccccc1-c1cc(NCCN2CCOCC2)ncn1,Potency,[9],> 20 µM
O=C(O)/C=C\c1ccc[c]([Sb](=[O])([OH])[OH])c1,Potency,[1],> 11.4 µM
same,"activity change, negative = inhibition",[2],-8.12%
same,"activity change, negative = inhibition",[3],-9.5% [at 2.29 µM]
same,"activity change, negative = inhibition",[4],12.6%
same,"activity, negative = inhibition",[5],-20.4%
same,Potency,[6],> 46 µM
same,Potency,[7],> 9.22 µM
same,"activity change, negative = inhibition",[8],3.13% [at 11.4 µM]
same,outcome,[10],inactive
COc1cccc(Cn2c(=O)c(-c3ccc(F)cc3)nc3cnc(OC)nc32)c1,Potency,[9],> 20 µM
NC(CCl)=N[C@H]1CN2CCC1CC2,Potency,[1],> 11.4 µM
same,"activity change, negative = inhibition",[2],5.68%
same,Potency,[3],inactive
same,"activity change, negative = inhibition",[4],1.17%
same,"activity, negative = inhibition",[5],13.9%
same,Potency,[6],> 46 µM
same,Potency,[7],> 9.22 µM
same,"activity change, negative = inhibition",[8],1.59% [at 11.4 µM]
COCCNc1cc(-c2c(C)noc2C)ncn1,Potency,[9],> 20 µM
NCCCN1CCN(c2ccccc2)CC1,Potency,[1],> 11.4 µM
same,"activity change, negative = inhibition",[2],2.17%
same,Potency,[3],inactive
same,"activity change, negative = inhibition",[4],-2.83%
same,"activity, negative = inhibition",[5],5.73%
same,Potency,[6],> 46 µM
same,Potency,[7],> 9.22 µM
same,"activity change, negative = inhibition",[8],-2.39% [at 11.4 µM]
CC1=NN(c2ccc(S(=O)(=O)O)cc2C)C(=[OH+])[C@H]1N=Nc1cc(S(=O)(=O)O)ccc1C(=O)O.O.[Cr],Potency,[1],> 11.4 µM
same,"activity change, negative = inhibition",[2],-5.8%
same,Potency,[3],inactive
same,"activity change, negative = inhibition",[4],12.1%
same,"activity, negative = inhibition",[5],7.29%
same,Potency,[6],> 46 µM
same,Potency,[7],> 9.22 µM
same,"activity change, negative = inhibition",[8],-0.77% [at 11.4 µM]
Cn1cccc1C(=O)N1CCC2(CC1)CN(Cc1ccc(C#N)cc1)C2,Potency,[9],> 20 µM
CC(C)CCC1(CCN)C(=O)NC(=O)NC1=O,Potency,[1],> 11.4 µM
same,"activity change, negative = inhibition",[2],5.02%
same,Potency,[3],inactive
same,"activity change, negative = inhibition",[4],4.97%
same,"activity, negative = inhibition",[5],1.34%
same,Potency,[6],> 46 µM
same,Potency,[7],> 9.22 µM
same,"activity change, negative = inhibition",[8],-0.876% [at 11.4 µM]
O=C(O)[C@@H](Br)[C@H](Br)C(=O)O,Potency,[1],> 11.4 µM
same,"activity change, negative = inhibition",[2],-8.85%
same,Potency,[3],inactive
same,"activity change, negative = inhibition",[4],12.2%
same,"activity, negative = inhibition",[5],3.93%
same,Potency,[6],> 46 µM
same,Potency,[7],> 9.22 µM
same,"activity change, negative = inhibition",[8],-1.13% [at 11.4 µM]
same,outcome,[10],inactive
NS(=O)(=O)c1ccc(-c2ccc([As](=O)(O)O)cc2)cc1,Potency,[1],> 11.4 µM
same,"activity change, negative = inhibition",[2],0.512%
same,Potency,[3],inactive
same,"activity change, negative = inhibition",[4],17.3%
same,"activity, negative = inhibition",[5],6.23%
same,Potency,[6],> 46 µM
same,Potency,[7],> 9.22 µM
N#Cc1cccc(NC(=O)N2CC3(CCN(C(=O)c4cnccn4)CC3)C2)c1,Potency,[9],> 20 µM
c1cncc(CNc2cc(-c3ccc4c(c3)OCO4)ncn2)c1,Potency,[9],> 20 µM
same,Potency,[11],0.794 µM (active)
same,Potency,[12],inactive
CN1CCN(c2ncc3nc(-c4ccc(Cl)cc4)c(=O)n(CCC#N)c3n2)CC1,Potency,[9],> 20 µM
O=C(O)[C@H]1[O][Sb][O][C@@H](C(=O)O)C1O (some centres not stated),Potency,[1],> 11.4 µM
same,"activity change, negative = inhibition",[2],1.25%
same,"activity change, negative = inhibition",[3],-15% [at 2.29 µM]
same,"activity change, negative = inhibition",[4],8.28%
same,"activity, negative = inhibition",[5],6.32%
same,Potency,[6],> 46 µM
COc1cccc(Cn2c(=O)c(-c3ccc(Cl)cc3)nc3cnc(N4CCNCC4)nc32)c1,Potency,[9],> 20 µM
Cn1c(=O)c2[nH]cnc2n(C)c1=O.[CH2-][C@H](Cc1cccc2cc(C(=O)O)c(=O)oc12)OC.[Hg].[OH-],Potency,[1],4.43 µM (active)
same,"activity change, negative = inhibition",[2],-5.03%
same,Potency,[3],inactive
same,"activity change, negative = inhibition",[4],6.5%
same,"activity, negative = inhibition",[5],14%
C[C@H](Br)C(=O)N[C@H](CO)C(=O)O,Potency,[1],> 11.4 µM
same,"activity change, negative = inhibition",[2],-6.82%
same,Potency,[3],inactive
same,"activity change, negative = inhibition",[4],5.22%
same,"activity, negative = inhibition",[5],-2.06%
same,Potency,[6],> 46 µM
same,Potency,[7],> 9.22 µM
same,"activity change, negative = inhibition",[8],0.572% [at 11.4 µM]
same,outcome,[10],inactive
COc1cccc(-c2nc(NCc3ccccc3)c3ccccc3n2)c1,Potency,[9],> 20 µM
COCCn1c(=O)c(C)nc2cnc(Oc3ccc(OC)cc3)nc21,Potency,[9],> 20 µM
Cc1ccc(C2(c3ccc(C)c(O)c3C)CCN(C)CC2)c(C)c1O,Potency,[1],> 11.4 µM
same,"activity change, negative = inhibition",[2],2.94%
same,Potency,[3],5.01 µM (active)
same,"activity change, negative = inhibition",[4],3.1%
same,"activity, negative = inhibition",[5],3.48%
same,Potency,[6],> 46 µM
same,Potency,[7],> 9.22 µM
same,"activity change, negative = inhibition",[8],1.97% [at 11.4 µM]
N[C@@H](CSC1c2ccccc2-c2ccccc21)C(=O)O,Potency,[1],> 11.4 µM
same,"activity change, negative = inhibition",[2],0.63%
same,Potency,[3],2.51 µM (active)
same,"activity change, negative = inhibition",[4],-6.99%
same,"activity, negative = inhibition",[5],3%
same,Potency,[6],> 46 µM
same,Potency,[7],> 9.22 µM
same,"activity change, negative = inhibition",[8],-0.997% [at 11.4 µM]
same,outcome,[10],inactive
c1ccc(CCN2CCOCC2)nc1,Potency,[1],> 11.4 µM
same,"activity change, negative = inhibition",[2],-2.6%
same,"activity change, negative = inhibition",[3],-3% [at 2.29 µM]
same,"activity change, negative = inhibition",[4],11.7%
same,"activity, negative = inhibition",[5],4.66%
same,Potency,[6],> 46 µM
same,Potency,[7],> 9.22 µM
same,"activity change, negative = inhibition",[8],1.44% [at 11.4 µM]
same,outcome,[10],inactive
